# The source made the active and inactive calls. A call without a number means that no potency is given here. Calls follow the shape of the full dose curve.
# Molecular target: Acetylcholinesterase (Homo sapiens) (UniProt P22303)
# Assay: Acetylcholinesterase (AChE) small molecule antagonists: enzyme-based qHTS assay (AID 1347397); also: nearly all actives have a fitted effect of over 55% in size
# Conditions: Potency: AChE enzyme activity inhibition; series mostly up to 115 µM
# From the text: National Center for Advancing Translational Sciences [NCATS]
# Division of Preclinical Innovation [DPI]
# U.S. Environmental Protection Agency [EPA]
# National Institutes of Environmental Health Sciences [NIEHS]
# National Toxicology Program [NTP]
# U.S. Food and Drug Administration [FDA]
# Acetylcholinesterase (AChE) is the primary cholinesterase in the body that hydrolyzes a key neurotransmitter, acetylcholine. Inhibition of AChE activity can lead to neurotoxicity. The known inhibitors include organophosphorous pesticides (OP), chemical warfare agents, drugs, and various phytochemicals.
# An enzyme-based assay with the recombinant human AChE and Amplite Colormetric acetylcholinesterase assay kit (AAT Bioquest, Sunnyvale, CA) was used to evaluate the chemicals in the Tox21 10K library that inhibit AChE activity. The assay uses 5, 5-dithiobis-(2-nitrobenzoic acid) (DTNB) to quantify the thiocholine produced from the hydrolysis of acetylthiocholine by AChE.
# Tox21 Assay Protocol Summary:
# For the enzyme-based AChE assay, recombinant human AChE (50 mU/mL) in 4 uL/well was dispensed into black, clear-bottom 1536-well plates using a Multidrop Combi dispenser (Thermo Scientific, MA). Then, 23 nL of compound or DMSO (vehicle control) was transferred into the assay plates by a Pintool Station (Wako Automation, CA). The plates were incubated for 30 min at room temperature, followed by the addition of 4 uL of colorimetric detection cocktail solution (DTNB, acetylthiocholine) into each well using a Flying Reagent Dispenser (Beckman Coulter, CA) and then 10 min incubation at room temperature.
# Potency is read from the fitted curve at half-maximal effect.
# Acetylcholinesterase (Homo sapiens), sequence (P22303 whole entry, looked up): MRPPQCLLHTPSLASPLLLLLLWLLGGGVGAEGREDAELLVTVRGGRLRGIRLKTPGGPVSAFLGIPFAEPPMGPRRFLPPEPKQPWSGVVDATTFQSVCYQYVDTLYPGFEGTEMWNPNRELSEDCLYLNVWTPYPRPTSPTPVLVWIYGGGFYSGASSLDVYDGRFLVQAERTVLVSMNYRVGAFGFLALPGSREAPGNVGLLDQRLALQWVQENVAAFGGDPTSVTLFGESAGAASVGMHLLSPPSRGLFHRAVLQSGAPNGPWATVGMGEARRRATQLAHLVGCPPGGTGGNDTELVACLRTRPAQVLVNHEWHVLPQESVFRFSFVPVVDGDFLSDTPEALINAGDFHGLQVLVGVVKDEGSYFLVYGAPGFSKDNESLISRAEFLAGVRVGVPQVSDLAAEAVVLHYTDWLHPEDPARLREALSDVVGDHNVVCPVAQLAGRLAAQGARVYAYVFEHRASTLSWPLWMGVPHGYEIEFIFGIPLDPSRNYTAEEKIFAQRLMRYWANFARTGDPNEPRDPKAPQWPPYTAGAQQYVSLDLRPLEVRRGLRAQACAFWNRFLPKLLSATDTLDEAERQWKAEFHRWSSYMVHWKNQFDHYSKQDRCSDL
row,Compound,Potency
1,CCOP(=S)(Oc1cnc(C(C)(C)C)nc1)OC(C)C (stereo not given),63.3 µM (active)
2,N#CCNCC#N,inactive
3,O=C(CCN1CC1)OCC(CO)(COC(=O)CCN1CC1)COC(=O)CCN1CC1,inactive
4,Cc1ncc(CNC(=O)N(CCCl)N=O)c(N)n1,inactive
5,COc1cc(OC)nc(Oc2cccc(Oc3nc(OC)cc(OC)n3)c2C(=O)O)n1,inactive
6,N#CC(CCc1ccc(Cl)cc1)(Cn1cncn1)c1ccccc1 (stereo not given),inactive
7,CNC(=O)N(C)c1nc2ccccc2s1,inactive
8,C=CC1CC=CCC1 (stereo not given),inactive
9,CCOP(=O)(OCC)OP(=O)(OCC)OCC,inactive
10,CC(C)(C)C(=O)C(Oc1ccc(Cl)cc1)n1cncn1 (stereo not given),inactive
11,COC(=O)c1ccccc1S(=O)(=O)NC(=O)N(C)c1nc(C)nc(OC)n1,inactive
12,CSc1nc(N=[N+]=[N-])nc(NC(C)C)n1,inactive
13,CCOC(=O)N(C)C(=O)CSP(=S)(OCC)OCC,inactive
14,CCC/C(=N\OCC)C1=C(O)CC(CC(C)SCC)CC1=O (stereo not given),inactive
15,COC(=O)c1c(C(F)F)nc(C(F)(F)F)c(C2=NCCS2)c1CC(C)C,inactive
16,COC(C)(C)C,inactive
17,CSc1ccc(C(=O)C(C)(C)N2CCOCC2)cc1,inactive
18,COc1cccc(C(=O)NN(C(=O)c2cc(C)cc(C)c2)C(C)(C)C)c1C,inactive
19,O=C(CCCN1CCC(n2c(=O)[nH]c3ccccc32)CC1)c1ccc(F)cc1,inactive
20,COP(N)(=S)Oc1ccccc1C(=O)OC(C)C (stereo not given),inactive

row,Compound,Potency
1,OC(c1ccccc1)(c1ccccc1)C1CCNCC1,inactive
2,CC1(C)CON(Cc2ccccc2Cl)C1=O,inactive
3,ClCC(Cl)Cl,inactive
4,CC1CCC(=O)O1 (stereo not given),inactive
5,C#C[C@]1(O)C=C[C@H]2[C@@H]3CCC4=CC(=O)CC[C@@H]4[C@H]3CC[C@@]21CC,inactive
6,CCC(C)n1c(=O)[nH]c(C)c(Br)c1=O (stereo not given),inactive
7,Nc1cc(Cl)ccc1O,inactive
8,c1cc2c(c(N3CCNCC3)c1)OCCO2,inactive
9,ClCCOCOCCCl,inactive
10,CCCCOP(=O)(O)OCCCC,inactive
11,COc1cccc2c1cc([N+](=O)[O-])c1c(C(=O)O)cc3c(c12)OCO3,inactive
12,NC(=S)C(N)=S,inactive
13,CC(=O)Nc1cc([As](=O)(O)O)ccc1O,inactive
14,CCN(CC)c1nc(C)cc(OP(=S)(OC)OC)n1,inactive
15,CNC(=O)O/N=C(\C)SC,2.83 µM (active)
16,O=P(O)(Oc1ccccc1)Oc1ccccc1,inactive
17,ClC(Br)Br,inactive
18,NC(=O)c1cc([N+](=O)[O-])cc([N+](=O)[O-])c1,inactive
19,CCCCCCI,inactive
20,CC(C(O)c1ccccc1)N(C)C/C=C/c1ccccc1 (stereo not given),inactive

# — PubChem BioAssay (Tox21)
